The target of test [1] is Ubiquitin carboxyl-terminal hydrolase 1 (Homo sapiens) (UniProt O94782). As to the kind of experiment: Inhibitors of USP1/UAF1: Pilot qHTS (AID 504865). Note: nearly all actives have a fitted effect of over 35% in size. Note: potency is the fitted concentration of half-maximal effect. The method, boiled down: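 USP1/UAF1 complex (1nM) preincubated with compound 15 min at room temperature, then Ub-Rho substrate (150nM final) added. Fluorescence read kinetically at 480/540 nm, 6 reads every 60 seconds. Buffer: 50mM HEPES pH 7.8, 0.5mM EDTA, 0.1 mg/ml BSA, 1mM TCEP, 0.01% Tween-20.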
Background: In qHTS, concentration-response curves come from the screen itself.

Test [2] deals with Luciferin 4-monooxygenase (Photinus pyralis) (UniProt P08659). The test can be described thus: Biochemical firefly luciferase enzyme assay for NPC (AID 624030).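 Note: purified P. pyralis luciferase at 10 nM with luciferin and ATP substrate; 0% = DMSO and -100% = full luciferase inhibition by PTC124 control; nearly all actives have a fitted effect of over 70% in size.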 The method, boiled down: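 Counter-screen for direct inhibition of the luciferase enzyme by approved-drug library compounds, run at 10 nM enzyme in 50 mM Tris acetate (final). Luminescence was read within 5 min of enzyme-buffer addition and normalized to PTC124 versus DMSO (0%).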

Test [3] deals with CP192. The test can be described thus: qHTS profiling for inhibitors of Plasmodium falciparum proliferation (AID 504749).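 For activity, negative = inhibition: 0% = DMSO vehicle and full inhibition = artemisinin control.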 Note: nearly all actives have a fitted effect of over 60% in size. Note: potency is the fitted concentration of half-maximal effect. Particulars: P. falciparum in erythrocytes, SYBR Green DNA, 72 h; series mostly up to 28.7 µM. An outline of the steps: (§1)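 Fluorescence of SYBR Green-bound parasite DNA, read at 485/535 nm, served as the growth measure. Infected erythrocytes were cultured with compound 72 h; artemisinin (0.29 uM) and DMSO wells defined the normalization range.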

Test [4] deals with CP201. Described as above. The settings on record: P. falciparum in erythrocytes, SYBR Green DNA, 72 h; series mostly up to 28.7 µM. The method, boiled down: as §1
In test [5] the test system is CP211. The description is as above. Particulars: P. falciparum in erythrocytes, SYBR Green DNA, 72 h; series mostly up to 28.7 µM. The method, boiled down:
as §1

For test [6], the system named is CP262. The description is as above. The settings on record: P. falciparum in erythrocytes, SYBR Green DNA, 72 h; series mostly up to 28.7 µM. The method, boiled down: as §1
Test [7] relates to CP268. Described as above. Particulars: P. falciparum in erythrocytes, SYBR Green DNA, 72 h; series mostly up to 28.7 µM. An outline of the steps: as §1
Test [8] deals with CP269. The description is as above. The settings on record: P. falciparum in erythrocytes, SYBR Green DNA, 72 h; series mostly up to 28.7 µM. The method, boiled down:
as §1

Test [9] has as its system CP315. The test is described as above. The settings on record: P. falciparum in erythrocytes, SYBR Green DNA, 72 h; series mostly up to 28.7 µM. An outline of the steps: as §1
Test [10] deals with CP325. Described as above. The settings on record: P. falciparum in erythrocytes, SYBR Green DNA, 72 h; series mostly up to 28.7 µM. An outline of the steps:
as §1

Test [11] deals with CP329. Described as above. The settings on record: P. falciparum in erythrocytes, SYBR Green DNA, 72 h; series mostly up to 28.7 µM. An outline of the steps:
as §1

The test system of test [12] is FAB9. The test is described as above. Particulars: P. falciparum in erythrocytes, SYBR Green DNA, 72 h; series mostly up to 28.7 µM. The method, boiled down:
as §1

The subject of test [13] is JCK. Described as above. Particulars: P. falciparum in erythrocytes, SYBR Green DNA, 72 h; series mostly up to 28.7 µM. An outline of the steps:
as §1

For test [14], the system named is PC49. Described as above. Particulars: P. falciparum in erythrocytes, SYBR Green DNA, 72 h; series mostly up to 28.7 µM. An outline of the steps: as §1
The nature of test [15]: Inducers of the Endoplasmic Reticulum Stress Response (ERSR) in human glioma: Validation (AID 504836). Note: 0% is about no effect. An outline of the steps:
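Stably transfected U87-MG human glioma cells carrying a GRP78-based luminescent sensor were seeded at 1000 cells/well, pin-dosed with compounds and incubated 16 h. Luciferase reagent was then added, and end-point luminescence was read after 10 min at room temperature.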

Test [16] in a line: qHTS profiling for inhibitors of Plasmodium falciparum proliferation (AID 504749).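 For activity, negative = inhibition: 0% = DMSO vehicle and full inhibition = artemisinin control.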 For all read-outs here: nearly all actives have a fitted effect of over 60% in size. Note: potency is the fitted concentration of half-maximal effect. Particulars: P. falciparum in erythrocytes, SYBR Green DNA, 72 h; for activity, negative = inhibition: at 28.7 µM (top of the series). The method, boiled down:
as §1

Test [17] addresses Cytochrome P450 3A4 (Homo sapiens) (UniProt P08684). As to the kind of experiment: qHTS Assay for Inhibitors and Substrates of Cytochrome P450 3A4 (AID 884). Note: nearly all actives have a fitted effect of over 50% in size. Note: potency is the fitted concentration of half-maximal effect. The method, boiled down:
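Luminescent readout of luciferin produced by CYP3A4 (20 nM) dealkylation of Luciferin-PPXE, 25 uM (its KM). NADPH-driven reaction ran 60 min at RT after 10 min compound preincubation; data scaled to 57 uM ketoconazole as 100% inhibition.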

The target is the same in test [18]. The test can be described thus: qHTS Assay for Activators of Cytochrome P450 3A4 (AID 885). Note: nearly all actives have a fitted effect of over 65% in size. The method, boiled down:
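CYP3A4 activity: Luciferin-PPXE O-dealkylation, 25uM substrate, 200mM KPO4, RT throughout. Read-out is luciferase luminescence; higher values reflect activation.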

Test [19] in a line: Confirmation and Secondary Assay for Modulators of Hemoglobin Beta Chain Splicing at IVS2 654 locus (AID 910).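 Note: per-well total GFP intensity by laser scanning cytometry after 2-day treatment; % of control where 0% means no effect.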 An outline of the steps: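 HeLa cells stably carrying EGFP interrupted by mutant beta-globin IVS2-654 intron (CMV-driven) were treated with compound for 2 days at 37C; corrected splicing was scored as total peak GFP intensity per well (488 nm excitation, 500-520 nm emission).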

Test [20] in a line: Confirmation and Secondary Assay for Modulators of Hemoglobin Beta Chain Splicing at IVS2 705 locus (AID 930).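 Note: HeLa cells stably expressing the EGFP-705 splicing reporter; GFP fluorescence per well restored by corrected splicing of the IVS2-705 intron in EGFP; % of control where 0% means no effect.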 The method, boiled down:
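HeLa EGFP-705 reporter; 500 cells/well, o/n 37C 5% CO2; cpd 2 d; 488 ex/500-520 em laser scan; total peak GFP intensity/well. Ref: 500 nM […] antisense PNA.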

Each structure is given as a SMILES string. Unmarked numbers belong to inactive results. Records with an inconclusive call do not appear. Activity calls are given as the source filed them. Calls come from the whole dose curve; as a rule, active = well fitted curve in the direction sought with a large enough effect; inconclusive = small, poorly fitted or top-dose-only effect, or another doubt; inactive = no such curve, though single readings can be large; an effect the other way counts as inactive or inconclusive.

Experimental findings from PubChem BioAssay (NCATS) are described below.

Cytochrome P450 3A4 (Homo sapiens), sequence (P08684 whole entry, looked up): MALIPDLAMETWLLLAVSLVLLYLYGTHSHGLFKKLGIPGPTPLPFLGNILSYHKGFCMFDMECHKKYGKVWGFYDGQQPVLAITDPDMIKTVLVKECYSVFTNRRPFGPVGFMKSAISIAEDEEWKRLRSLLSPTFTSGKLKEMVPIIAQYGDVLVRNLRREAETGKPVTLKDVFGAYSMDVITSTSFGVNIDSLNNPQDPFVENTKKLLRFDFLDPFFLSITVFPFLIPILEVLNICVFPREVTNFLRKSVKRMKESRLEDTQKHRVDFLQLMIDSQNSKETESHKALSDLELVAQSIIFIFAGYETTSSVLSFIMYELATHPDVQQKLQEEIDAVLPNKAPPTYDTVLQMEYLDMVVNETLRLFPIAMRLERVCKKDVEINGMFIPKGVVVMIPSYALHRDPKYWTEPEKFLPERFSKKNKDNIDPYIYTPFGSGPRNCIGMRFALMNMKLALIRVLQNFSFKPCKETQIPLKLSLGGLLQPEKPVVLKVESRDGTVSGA
Luciferin 4-monooxygenase (Photinus pyralis), sequence (P08659 whole entry, looked up): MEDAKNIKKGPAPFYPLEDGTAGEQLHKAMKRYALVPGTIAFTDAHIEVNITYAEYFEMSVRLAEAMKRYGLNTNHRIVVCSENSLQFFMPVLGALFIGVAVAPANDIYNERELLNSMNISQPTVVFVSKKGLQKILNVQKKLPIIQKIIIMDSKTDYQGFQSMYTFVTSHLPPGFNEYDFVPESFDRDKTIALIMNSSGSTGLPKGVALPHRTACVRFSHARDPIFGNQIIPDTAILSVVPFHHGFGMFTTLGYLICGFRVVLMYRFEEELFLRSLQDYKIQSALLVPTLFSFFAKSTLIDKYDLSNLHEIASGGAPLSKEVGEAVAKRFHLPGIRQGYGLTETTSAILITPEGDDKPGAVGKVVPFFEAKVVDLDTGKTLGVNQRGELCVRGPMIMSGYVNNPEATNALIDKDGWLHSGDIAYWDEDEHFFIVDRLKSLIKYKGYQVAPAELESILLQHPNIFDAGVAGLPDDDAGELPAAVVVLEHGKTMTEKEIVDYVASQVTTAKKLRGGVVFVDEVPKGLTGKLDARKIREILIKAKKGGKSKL
Ubiquitin carboxyl-terminal hydrolase 1 (Homo sapiens), sequence (O94782 whole entry, looked up): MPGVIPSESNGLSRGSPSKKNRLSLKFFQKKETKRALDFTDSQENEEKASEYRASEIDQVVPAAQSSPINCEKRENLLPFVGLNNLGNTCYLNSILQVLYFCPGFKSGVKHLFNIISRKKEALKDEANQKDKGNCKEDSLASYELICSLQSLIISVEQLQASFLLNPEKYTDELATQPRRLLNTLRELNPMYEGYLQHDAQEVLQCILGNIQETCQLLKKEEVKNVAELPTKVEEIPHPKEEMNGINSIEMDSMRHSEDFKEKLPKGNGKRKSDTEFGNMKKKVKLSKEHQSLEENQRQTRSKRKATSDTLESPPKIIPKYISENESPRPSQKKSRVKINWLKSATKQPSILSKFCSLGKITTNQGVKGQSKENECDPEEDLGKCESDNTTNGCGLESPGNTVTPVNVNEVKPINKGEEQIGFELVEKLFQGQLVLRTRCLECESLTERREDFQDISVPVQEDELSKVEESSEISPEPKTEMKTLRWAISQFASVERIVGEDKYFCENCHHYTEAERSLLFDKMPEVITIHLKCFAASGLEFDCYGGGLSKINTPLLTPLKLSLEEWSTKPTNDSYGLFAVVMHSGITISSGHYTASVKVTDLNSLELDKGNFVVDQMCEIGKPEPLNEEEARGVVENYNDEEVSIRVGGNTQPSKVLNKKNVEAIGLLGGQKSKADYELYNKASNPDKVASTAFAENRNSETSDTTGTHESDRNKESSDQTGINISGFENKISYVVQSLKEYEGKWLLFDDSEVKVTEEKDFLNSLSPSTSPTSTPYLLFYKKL

Regarding `C[C@]12CC[C@H]3[C@@H](CC[C@@]45O[C@@H]4C(=O)C(C#N)C[C@]35C)[C@@H]1CC[C@@H]2O` (stereo not given in full), the Potency result in test [1], in test [2], in test [3], in [4], in [5] and in test [6] was “inactive” in each case. The Potency result in [7], in test [8], in test [9], in test [10], in test [11] and in [12] was “inactive” throughout. Besides, the Potency entry in test [13] and in [14] was “inactive” each time.

Turning to `O=C(c1ccc(Cl)cc1)N1CCN(c2ccc([N+](=O)[O-])c3ncccc23)CC1`, the outcome in [15] was inactive.

Take `CC(=O)OC1C([N+]2(C)CCCCC2)C[C@H]2C3CC[C@H]4C[C@H](OC(C)=O)C([N+]5(C)CCCCC5)CC4(C)C3CCC12C` (stereo not given in full): the Potency entry in [1] is “inactive”.

Turning to `O=C1c2ccccc2C(=O)c2c(NCCc3ccc(O)cc3)ccc(NCCc3ccc(O)cc3)c21`, the molecule was called inactive in test [15].

Consider `CC(C)CCC(=O)OC1CCC2C3CCC4=CC(=O)CC[C@]4(C)C3CC[C@]12C` (stereo not given in full), for which the Potency result in test [2], in test [3], in [4], in test [5], in test [6] and in test [7] was “inactive” in each case. Moreover, the Potency entry in test [8], in [9], in test [10], in test [11], in [12] and in [13] was “inactive” throughout. Also, the Potency entry in test [14] is “inactive”. Also, in test [16] (parasite line A), the Potency is 10 µM (active).

As to `c1cnc2c(c1)ccc1cccnc12`, the outcome in [15] was inactive.

As for `NS(=O)(=O)C#Cc1ccccc1`, the molecule was classed as inactive in test [15].

As to `CCN(c1nc(N)c(C(=O)N=C(N)N)nc1Cl)C(C)C`, in test [15], the molecule was classed as inactive.

For `Cc1cc(NC2CCCCC2)nc(-n2nc(C)cc2C)n1`, the molecule was called inactive in [15].

Consider `CC(=O)[C@H]1CC[C@H]2C3CC[C@H]4C[C@H](O)CC[C@]4(C)C3CC[C@]12C` (stereo not given in full), for which the Potency entry in test [1], in test [2], in test [3], in test [4], in test [5] and in test [6] was “inactive” each time. The Potency entry in test [7], in test [8], in [9], in [10], in test [11] and in test [12] was “inactive” in each case. In addition, the Potency entry in test [13] and in test [14] was “inactive” in each case. Further, the values for the activity, negative = inhibition in test [16] (parasite line A) and in test [16] (parasite line B) were -11.3% and 2.02%, respectively.

As for `Cc1ccccc1/C=C/C1=NCCN1`, the molecule was called inactive in test [15].

As for `CSc1ccccc1N1CCN(CCCCCC(=O)NC2CCCc3ccccc32)CC1` (stereo not given), the molecule was classed as inactive in test [15].

Turning to `CC(C)=CC1C(C(=O)OCc2coc(Cc3ccccc3)c2)C1(C)C` (stereo not given), the Potency result in test [2], in test [3], in test [4], in [5], in test [6] and in test [7] was “inactive” in each case. Moreover, the Potency result in test [8], in test [9], in [10], in [11], in [12] and in [13] was “inactive” throughout. In test [14], the Potency result was “inactive”.

With `CC(=O)OC1CCC2(C)C3=C(CCC2C1(C)C)[C@@]1(C)CCC(C(C)CCC=C(C)C)[C@@]1(C)CC3` (stereo not given in full), the Potency result in [17] and in test [1] was “inactive” in each case.

`CN(CCC(N)CC(=O)NC1C=CC(n2ccc(N)nc2=O)OC1C(=O)O)C(=N)N` (stereo not given): the Potency in test [17] was 0.199 µM (active). For the same molecule, the Potency result in test [18], in test [19] and in test [1] was “inactive” each time. Moreover, the call in test [20] was inactive.

For the molecule `CC1COC2=C1C(=O)C(=O)c1c2ccc2c1CCCC2(C)C` (stereo not given), in [1], the Potency was 79.4 µM (active).

Take `O=C1CC[C@]2(O)C3Cc4ccc(O)c5c4C2(CCN3CC2CC2)C1O5` (stereo not given in full): the Potency entry in test [17], in test [19] and in test [1] was “inactive” throughout. Further, the molecule was classed as inactive in test [20].

In the case of `CC1=CC(=O)c2c(O)cccc2C1=O`, the Potency result in test [17], in test [18] and in test [19] was “inactive” each time. The molecule was classed as inactive in test [20]. Also, the Potency in [1] was 17.8 µM (active).

Turning to `CC[N+](C)(CC)CCC[n+]1c(-c2ccccc2)c2cc(N)ccc2c2ccc(N)cc21`, the Potency in [1] is 7.94 µM (active).

As to `N#Cc1c(Cl)c(Cl)c(Cl)c(C#N)c1Cl`, the Potency in [17] is 3.16 µM (active); in [1] it was 10 µM (active). The Potency entry in test [18] and in test [19] was “inactive” throughout. For the same molecule, in [20], the call was inactive.

Take `CC(C)=O`: the Potency result in test [1] is “inactive”.

`O=C1C=C2C(=CCOC2O)O1` (stereo not given): the Potency entry in test [17] and in test [19] was “inactive” in each case. In [20], the molecule was called inactive. For the same molecule, in test [1], the Potency was 50.1 µM (active).

In the case of `CNC1=CN(O)C(c2ccccc2)=c2cc(Cl)ccc2=N1`, the Potency result in test [1] and in test [2] was “inactive” in each case.

In the case of `CC(C)n1c(/C=C\[C@@H](O)C[C@@H](O)CC(=O)O)c(-c2ccc(F)cc2)c2ccccc21`, the Potency result in [1] was “inactive”.

Turning to `COC(=O)/C(C)=C\CC12OC(C)(C)C3CC(C=C4C(=O)c5c(OC)c6c(c(CC=C(C)C)c5OC431)OC(C)(CCC=C(C)C)C=C6)C2=O` (stereo not given), the Potency is 3.16 µM (active) in [17] and 39.8 µM (active) in [1]. In addition, the Potency result in test [18] and in [19] was “inactive” in each case. Also, the molecule was classed as inactive in test [20].

With `COc1ccc2c(c1)CCC1[C@@H]2CCC2(C)[C@@H](NCCCCCCN3C(=O)C=CC3=O)CC[C@@H]12` (stereo not given in full), the Potency entry in test [1] is “inactive”.

For the molecule `CC1(C)S[C@H]2[C@@H](N)C(=O)N2[C@H]1C(=O)O`, the Potency entry in test [17] and in test [1] was “inactive” in each case.

For the molecule `CC(=O)Oc1c2c(c(CC=C(C)C)c3c1C(=O)C1=CC4CC5C(C)(C)OC(C/C=C(\C)C(=O)O)(C4=O)[C@]15O3)OC(C)(CCC=C(C)C)C=C2` (stereo not given in full), the Potency in test [17] and in test [1] was 12.6 µM (active) throughout. For the same molecule, the Potency entry in test [18] and in test [19] was “inactive” in each case. The molecule was called inactive in test [20].

As to `O=C(NC(=O)c1c(F)cccc1F)Nc1ccc(Cl)cc1`, the Potency entry in test [17], in [19] and in test [1] was “inactive” each time. Further, in test [20], the call was inactive.

On to `CN1[C@@H]2CC(OC(=O)[C@@H](CO)c3ccccc3)C[C@@H]1[C@H]1O[C@H]12` (stereo not given in full), for which the Potency result in [1] is “inactive”.

Turning to `CNC(C)C1CC[C@H](N)[C@@H](OC2C(N)C[C@H](N)[C@@H](OC3OC[C@](C)(O)C(NC)[C@H]3O)C2O)O1` (stereo not given in full), the Potency entry in test [1] was “inactive”.

As to `COc1ccc(CC2NC[C@H](O)[C@H]2OC(C)=O)cc1` (stereo not given in full), the Potency result in [17], in test [19] and in test [1] was “inactive” each time. In addition, in [20], the result was inactive.
